# Laboratory results reported in PubChem BioAssay AID2796 (The Scripps Research Institute Molecular Screening Center, 2010).
# Among all 320,000 compounds or so, about 8,000 (2.5%) were called active. The entries come from a sample that favours actives as a whole. Values without a mark were called inactive. No stated cut-off is given here; in the data, active means activation above about 47%; inactive means the rest.
# Target: Aryl hydrocarbon receptor (Homo sapiens) (UniProt P35869)
# Assay: AHR activators, primary screen, cell-based, luminescence, luciferase reporter, human (AID 2796);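 further: 0% = vehicle wells and 100% = reference agonist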
# Settings: AHR-responsive luciferase reporter cells, at 5 µM, hits give high values
# Aryl hydrocarbon receptor (Homo sapiens), sequence (P35869 whole entry, looked up): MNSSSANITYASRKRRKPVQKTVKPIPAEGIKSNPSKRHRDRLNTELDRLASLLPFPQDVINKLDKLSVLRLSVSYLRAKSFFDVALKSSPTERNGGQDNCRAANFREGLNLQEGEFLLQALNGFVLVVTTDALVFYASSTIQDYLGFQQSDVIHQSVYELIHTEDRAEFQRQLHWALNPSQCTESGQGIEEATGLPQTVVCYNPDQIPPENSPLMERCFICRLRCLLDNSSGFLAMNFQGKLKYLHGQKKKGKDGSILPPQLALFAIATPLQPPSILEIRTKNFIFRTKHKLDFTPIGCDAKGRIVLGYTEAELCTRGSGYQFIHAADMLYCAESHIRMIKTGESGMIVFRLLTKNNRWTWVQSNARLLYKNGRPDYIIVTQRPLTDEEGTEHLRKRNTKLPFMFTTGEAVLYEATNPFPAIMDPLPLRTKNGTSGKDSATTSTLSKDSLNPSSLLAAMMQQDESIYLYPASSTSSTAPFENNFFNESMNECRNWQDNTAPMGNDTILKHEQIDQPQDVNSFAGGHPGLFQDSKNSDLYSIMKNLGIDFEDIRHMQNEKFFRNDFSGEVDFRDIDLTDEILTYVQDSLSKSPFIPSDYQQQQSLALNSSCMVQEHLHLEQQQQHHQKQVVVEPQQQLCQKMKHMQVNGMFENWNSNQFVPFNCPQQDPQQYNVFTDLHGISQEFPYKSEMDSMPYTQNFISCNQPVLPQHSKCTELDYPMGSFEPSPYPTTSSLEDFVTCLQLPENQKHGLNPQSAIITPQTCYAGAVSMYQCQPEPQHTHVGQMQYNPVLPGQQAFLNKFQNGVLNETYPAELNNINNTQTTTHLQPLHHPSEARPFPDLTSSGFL
row,SMILES,activation
1,C/C(=N\NC(=O)c1ccc2ccccc2c1)c1cccnc1,32.5%
2,COc1ccc(C2Nc3ccccc3C(=O)N2c2ccc(F)cc2)cc1Cn1nnc2ccccc21 (centres undefined),4.17%
3,N#CC1(C#N)C(C(=O)C23CC4CC(CC(C4)C2)C3)C12CCOCC2 (centres undefined),-2.81%
4,COc1ccc(CCNC(=O)C(=O)NCC2OCCN2S(=O)(=O)c2cccs2)cc1OC (centres undefined),-2.65%
5,CC(C)C(C(=O)NC1CCCCC1)N(CC1CCCO1)C(=O)CNS(=O)(=O)c1ccc(F)cc1 (centres undefined),-1.33%
6,Oc1[nH]c2ccc(Br)cc2c1N=Nc1nn[nH]n1,16.2%
7,N#Cc1ccc(OCCN2C(=O)NC3(CCSC3)C2=O)cc1 (centres undefined),-2.11%
8,CC(Oc1ccc(-c2ccccc2)c(F)c1)c1ccn(S(=O)(=O)c2cccc3ccccc23)n1 (centres undefined),0.53%
9,CC(C)OC(=O)CN1CCN(c2ccc(Cl)cc2)CC1,1.24%
10,C(=N/Nc1cc(N2CCOCC2)nc(N2CCOCC2)n1)/c1ccccc1,-0.44%
11,COc1ccc(/C=N\NC(=O)c2sc(N)nc2C)cc1OC,77.3% (active)
12,CCN(CC)C(=O)Oc1ccc(Br)cc1C(=O)Nc1ccc(F)c(Cl)c1,86.6% (active)
13,COc1ccccc1CCNC(=O)CSc1nnc2ccc(-c3cccnc3)nn12,16.4%
14,COc1ccc(C(=O)NC(=S)Nc2ccc(Cl)cn2)cc1OC,5.66%
15,Cc1ccc(Nc2nnc(SCC(=O)c3cc4ccccc4o3)s2)cc1C,52.8% (active)
16,Cc1ccc(-n2nc3c(c2NC(=O)CCC2CCCCC2)CS(=O)C3)cc1 (centres undefined),18.5%
17,Cc1cc2c(cc1S(=O)(=O)NCc1ccc(Cl)cc1)OCC(=O)N2,1%
18,COc1cccc(OC)c1C(=O)Nc1nnc(C(C)C)s1,15.7%
19,CCCn1cc(S(=O)(=O)c2ccc(C)cc2)c(=O)c2cc(OCC)ccc21,-2.12%
20,CCC1CCc2c(sc(NC(C)=O)c2C#N)C1 (centres undefined),1.29%
21,O=C(CCNS(=O)(=O)c1ccccc1C(F)(F)F)NCc1ccc2c(c1)OCO2,4.67%
22,Nc1nc(O)c(CC(=O)O)s1,1.52%
23,Cc1ncn2cc(-c3ccc(Cl)cc3Cl)[nH]c(=O)c12,56.5% (active)
24,CCOC(=O)C1CN(S(=O)(=O)c2ccc(OC)cc2)c2cc(Cl)ccc2O1 (centres undefined),1.38%
25,COC(=O)c1sccc1NC(=O)COc1ccc(Cl)cc1,3.07%

row,SMILES,activation
1,C=CCC1(C(=O)N(C)Cc2ccccc2)CCN(C(=O)OC(C)(C)C)CC1,5%
2,CC(=O)n1cc([C@H]2C=C(C(=O)N3CCOCC3)O[C@@H](OCc3ccc(CO)cc3)C2)c2ccccc21,3.74%
3,Brc1ccc(-c2csc(N/N=C/c3cccnc3)n2)cc1,-4.57%
4,COc1ccc(N2CC(C(=O)NCCN3C(=O)S/C(=C\c4cccnc4)C3=O)CC2=O)c(OC)c1 (centres undefined),-0.14%
5,CCc1ccc(OCC(=O)OC(C)C(=O)NC2CC2)cc1 (centres undefined),-4.56%
6,Cc1c(C(=O)NC(=S)NCc2cccnc2)oc2ccccc12,6.27%
7,Cc1nc2c(c(C)nn2-c2ccccc2)c(C)c1C,45.6%
8,Cc1nonc1NC(=O)c1oc2ccccc2c1C,12.5%
9,O=C(CSc1nn(-c2ccc(F)cc2)c(=S)s1)NC1CCS(=O)(=O)C1 (centres undefined),3.28%
10,COc1ccc([N+](=O)[O-])cc1NC(=O)CC1SC(=Nc2cccc(C)c2C)N(/N=C(\C)c2ccc(C)cc2)C1=O (centres undefined),2.69%
11,Cc1ccnc(NC(=O)c2ccc(Cl)c([N+](=O)[O-])c2)c1,104% (active)
12,CCN1/C(=C/C(=S)Nc2ccccc2)Sc2ccccc21,60.2% (active)
13,COc1ccc(C2CC(c3cccs3)=NN2c2ccccc2)cc1 (centres undefined),3.12%
14,O=C(CCNS(=O)(=O)c1ccccc1)NCCSc1ccc(Br)cc1,-0.18%
15,O=C(NC(=S)Nc1ccccc1N1CCCCC1)c1ccc(F)cc1,19.9%
16,CCNCCC(=O)N1c2ccccc2Sc2ccc(NC(=O)OCC)cc21,12.7%
17,CCOc1ccc(OCc2cccc(C(=O)N(CC)CC)c2)cc1,-5.06%
18,Cn1c(=O)c2c(SCC(=O)N3CCOCC3)nc(C3CC3)nc2n(C)c1=O,7.71%
19,COc1ccc(NC(=O)C2=C(C)NC(=O)NC2c2ccccc2[N+](=O)[O-])cc1 (centres undefined),2.47%
20,Cc1nnc(C)c2c(C)n(N)c(C)c12,-0.81%
21,CCn1c2ccccc2c2cc(NC(=O)C/C(C)=N/NC(=O)c3ccccc3N)ccc21,95.2% (active)
22,O=[N+]([O-])c1cccc(/C([O-])=C(/C(=S)Nc2ccccc2F)[n+]2ccccc2)c1,49.5% (active)
23,CCOc1cc(/C=C(\C#N)c2nc(-c3cccs3)c(NC(C)=O)s2)ccc1O,8.05%
24,Cc1ccc(CN(Cc2cccnc2)C(=S)Nc2cc(Cl)ccc2C)cc1,2.1%
